# Compounds without any hit were thinned out: in the full panel of roughly 79,000, 15% have a hit. Values without a mark were called inactive. Activity calls are given as the source filed them. Cut-off read from the data, not from the text of the source: active = growth inhibition above about 70%; inactive = the rest.
# Assays:
# [1] = NCI Yeast Anticancer Drug Screen. Data for the mec2-1 strain (AID 157); details: S. cerevisiae mec2-1 strain, hits give high values
# Summary of the method: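 Using mec2-1 yeast: add compound, measure growth, express inhibition versus vehicle-treated cultures.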
# [2] = NCI Yeast Anticancer Drug Screen. Data for the rad14 strain (AID 159);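 note: 0% = growth of vehicle-treated control cultures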; details: S. cerevisiae rad14 strain growth inhibition, hits give high values
# Summary of the method: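 Screen for anticancer potential: a yeast strain altered in DNA damage repair is grown with compound, and reduced growth is quantified against vehicle controls.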
# [3] = NCI Yeast Anticancer Drug Screen. Data for the sgs1 mgt1 strain (AID 161);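 note: 0% = growth of cultures given vehicle only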; details: S. cerevisiae sgs1 mgt1 strain, hits give high values
# Summary of the method: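 This yeast growth screen uses a strain with defined DNA-repair lesions; compound-treated growth is compared with vehicle-treated growth.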
# [4] = NCI Yeast Anticancer Drug Screen. Data for the CLN2oe strain (AID 163);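 note: 0% = growth of vehicle-only control cultures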; details: S. cerevisiae CLN2oe strain, hits give high values
# Summary of the method: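 Whole-cell yeast growth assay. A strain engineered for altered cell-cycle control received compound, and inhibition relative to vehicle-treated cultures was recorded.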
# [5] = NCI Yeast Anticancer Drug Screen. Data for the cln2 rad14 strain (AID 165);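 note: 0% = growth equal to vehicle treated cultures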; details: S. cerevisiae cln2 rad14 strain, hits give high values
# Summary of the method: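 Yeast strain cln2 rad14, bearing defects in cell cycle control and DNA repair, serves as the test system; values reflect growth inhibition compared with vehicle.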
# [6] = NCI Yeast Anticancer Drug Screen. Data for the bub3 strain (AID 167); details: S. cerevisiae bub3 mutant strain, hits give high values
# Summary of the method: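 Screening used yeast with an engineered genetic alteration affecting cell cycle control. Compound-exposed cultures were compared with vehicle cultures, and reduced growth was taken as inhibition.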
# [7] = NCI Yeast Anticancer Drug Screen. Data for the wt2 strain (AID 169);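 note: 0% = growth of vehicle-treated yeast cultures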; details: S. cerevisiae wt2 strain growth inhibition, hits give high values
# Summary of the method: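 Treated yeast vs. vehicle-treated yeast: growth inhibition determined.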
# [8] = NCI Yeast Anticancer Drug Screen. Data for the mlh1 strain (AID 171);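 note: 0% = growth of vehicle-treated control cultures of the same strain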; details: S. cerevisiae mlh1 strain growth inhibition, hits give high values
# Summary of the method: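 A yeast strain with a defined genetic lesion serves as the test organism. Cultures receive compound or vehicle, and growth is measured.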
# [9] = NCI Yeast Anticancer Drug Screen. Data for the sgs1 strain (AID 173);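 note: 0% = growth of vehicle-only control cultures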; details: S. cerevisiae sgs1 mutant, hits give high values
# Summary of the method: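 A genetically defined yeast mutant is incubated with the test compound, and its growth is compared to that of the same strain given vehicle.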
# [10] = NCI Yeast Anticancer Drug Screen. Data for the mlh1 rad18 strain (AID 175); details: S. cerevisiae mlh1 rad18 strain growth inhibition, hits give high values
# Summary of the method: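 Steps: expose repair-defective yeast to compound; measure growth; express inhibition against vehicle-treated controls.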
# [11] = NCI Yeast Anticancer Drug Screen. Data for the rad18 strain (AID 177); details: S. cerevisiae rad18 mutant growth inhibition, hits give high values
# Summary of the method: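 Measured value is growth inhibition of a yeast strain bearing a DNA repair alteration, referenced to vehicle-treated cells.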
# [12] = NCI Yeast Anticancer Drug Screen. Data for the rad52 strain (AID 147);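 note: 0% = growth of vehicle-treated control cultures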; details: S. cerevisiae rad52 mutant growth inhibition, hits give high values
# Summary of the method: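 Here a repair-compromised yeast strain receives each compound; its growth is then quantified and normalised to vehicle-only controls.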
# [13] = NCI Yeast Anticancer Drug Screen. Data for the wt1 strain (AID 149);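 note: 0% = growth of vehicle-treated wt1 cultures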; details: S. cerevisiae wt1 strain (SPY 50644) growth inhibition, hits give high values
# Summary of the method: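 Using yeast strain wt1, compound-induced growth inhibition was determined against vehicle-treated cultures.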
# [14] = NCI Yeast Anticancer Drug Screen. Data for the rad50EPP+ strain (AID 151);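 note: 0% = growth of vehicle-treated control cultures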; details: S. cerevisiae rad50 mutant strain, hits give high values
# Summary of the method: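 Read-out is yeast growth inhibition relative to vehicle; cells used were the rad50EPP+ strain.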
# [15] = NCI Yeast Anticancer Drug Screen. Data for the mgt1 strain (AID 153); details: S. cerevisiae mgt1 mutant growth inhibition, hits give high values
# Summary of the method: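 Measured: inhibition of mgt1 yeast growth by compound, normalized to vehicle-treated cultures.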
# [16] = NCI Yeast Anticancer Drug Screen. Data for the rad50 strain (AID 155);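 note: 0% = growth of vehicle-only cultures of the same strain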; details: S. cerevisiae rad50 strain growth inhibition, hits give high values
# Summary of the method: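 Relative growth inhibition (compound vs vehicle) was measured in yeast with a defined repair-gene alteration.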
# [17] = at 5.0 µM (retest, dose inferred, filed as 0.5)
# [18] = at 50.0 µM (retest, dose inferred, filed as 5.0)
smiles,measurement,setting,value
CC(C)=CCC/C(C)=C/CN1C(=O)C=CC1=O,growth inhibition,[1]; [17],-16%
same,growth inhibition,[1]; at 11.0 µM,99% (active)
same,growth inhibition,[1]; at 33.0 µM,100% (active)
same,growth inhibition,[1]; [18],99% (active)
same,growth inhibition,[1]; at 50.0 µM,99.7% (active)
same,growth inhibition,[1]; at 100.0 µM,100% (active)
same,growth inhibition,[2]; at 1.2 µM,14%
same,growth inhibition,[2]; at 3.7 µM,53%
same,growth inhibition,[2]; at 11.0 µM,100% (active)
same,growth inhibition,[2]; at 33.0 µM,100% (active)
same,growth inhibition,[2]; at 100.0 µM,100% (active)
same,growth inhibition,[3]; [17],36%
same,growth inhibition,[3]; [18],99% (active)
same,growth inhibition,[3]; at 50.0 µM,99.5% (active)
same,growth inhibition,[4]; at 1.2 µM,-13%
same,growth inhibition,[4]; at 3.7 µM,5%
same,growth inhibition,[4]; at 11.0 µM,81% (active)
same,growth inhibition,[4]; at 33.0 µM,99% (active)
same,growth inhibition,[4]; at 100.0 µM,99% (active)
same,growth inhibition,[5]; [17],-29%
same,growth inhibition,[5]; [18],99% (active)
same,growth inhibition,[5]; at 50.0 µM,99.3% (active)
same,growth inhibition,[6]; at 1.2 µM,10%
same,growth inhibition,[6]; at 3.7 µM,37%
same,growth inhibition,[6]; [17],-24%
same,growth inhibition,[6]; at 11.0 µM,99% (active)
same,growth inhibition,[6]; at 33.0 µM,99% (active)
same,growth inhibition,[6]; [18],99% (active)
same,growth inhibition,[6]; at 50.0 µM,99.4% (active)
same,growth inhibition,[6]; at 100.0 µM,99% (active)
same,growth inhibition,[7]; at 1.2 µM,24%
same,growth inhibition,[7]; at 3.7 µM,76% (active)
same,growth inhibition,[7]; at 11.0 µM,100% (active)
same,growth inhibition,[7]; at 33.0 µM,99% (active)
same,growth inhibition,[7]; at 100.0 µM,99% (active)
same,growth inhibition,[8]; at 1.2 µM,-8%
same,growth inhibition,[8]; at 3.7 µM,15%
same,growth inhibition,[8]; at 11.0 µM,98% (active)
same,growth inhibition,[8]; at 33.0 µM,99% (active)
same,growth inhibition,[8]; at 100.0 µM,99% (active)
same,growth inhibition,[9]; at 1.2 µM,20%
same,growth inhibition,[9]; at 3.7 µM,48%
same,growth inhibition,[9]; at 11.0 µM,99% (active)
same,growth inhibition,[9]; at 33.0 µM,100% (active)
same,growth inhibition,[9]; at 100.0 µM,99% (active)
same,growth inhibition,[10]; [17],69%
same,growth inhibition,[10]; [18],98% (active)
same,growth inhibition,[10]; at 50.0 µM,99.3% (active)
same,growth inhibition,[11]; at 1.2 µM,4%
same,growth inhibition,[11]; at 3.7 µM,32%
same,growth inhibition,[11]; at 11.0 µM,99% (active)
same,growth inhibition,[11]; at 33.0 µM,99% (active)
same,growth inhibition,[11]; at 100.0 µM,99% (active)
COc1ccc(C(=O)/C=C\c2ccc(Cl)c(Cl)c2)cc1,growth inhibition,[12]; at 1.2 µM,16%
same,growth inhibition,[12]; at 3.7 µM,15%
same,growth inhibition,[12]; at 11.0 µM,19%
same,growth inhibition,[12]; at 33.0 µM,34%
same,growth inhibition,[12]; at 100.0 µM,56%
same,growth inhibition,[13]; at 1.2 µM,26%
same,growth inhibition,[13]; at 3.7 µM,26%
same,growth inhibition,[13]; at 11.0 µM,29%
same,growth inhibition,[13]; at 33.0 µM,43%
same,growth inhibition,[13]; at 100.0 µM,81% (active)
same,growth inhibition,[14]; at 1.2 µM,12%
same,growth inhibition,[14]; at 3.7 µM,10%
same,growth inhibition,[14]; at 11.0 µM,16%
same,growth inhibition,[14]; at 33.0 µM,31%
same,growth inhibition,[14]; at 100.0 µM,24%
same,growth inhibition,[15]; at 1.2 µM,7%
same,growth inhibition,[15]; at 3.7 µM,-38%
same,growth inhibition,[15]; at 11.0 µM,-4%
same,growth inhibition,[15]; at 33.0 µM,25%
same,growth inhibition,[15]; at 100.0 µM,70% (active)
same,growth inhibition,[16]; at 1.2 µM,4%
same,growth inhibition,[16]; at 3.7 µM,7%
same,growth inhibition,[16]; [17],53%
same,growth inhibition,[16]; at 11.0 µM,6%
same,growth inhibition,[16]; at 33.0 µM,34%
same,growth inhibition,[16]; [18],68%
same,growth inhibition,[16]; at 50.0 µM,69.5%
same,growth inhibition,[16]; at 100.0 µM,71% (active)
same,growth inhibition,[1]; at 1.2 µM,-7%
same,growth inhibition,[1]; at 3.7 µM,0%
same,growth inhibition,[1]; [17],47%
same,growth inhibition,[1]; at 11.0 µM,7%
same,growth inhibition,[1]; at 33.0 µM,23%
same,growth inhibition,[1]; [18],58%
same,growth inhibition,[1]; at 50.0 µM,59.6%
same,growth inhibition,[1]; at 100.0 µM,68%
same,growth inhibition,[2]; at 1.2 µM,-19%
same,growth inhibition,[2]; at 3.7 µM,-20%
same,growth inhibition,[2]; at 11.0 µM,-30%
same,growth inhibition,[2]; at 33.0 µM,-17%
same,growth inhibition,[2]; at 100.0 µM,42%
same,growth inhibition,[3]; [17],-18%
same,growth inhibition,[3]; [18],80% (active)
same,growth inhibition,[3]; at 50.0 µM,70.8% (active)
same,growth inhibition,[4]; at 1.2 µM,12%
same,growth inhibition,[4]; at 3.7 µM,10%
same,growth inhibition,[4]; at 11.0 µM,8%
same,growth inhibition,[4]; at 33.0 µM,22%
same,growth inhibition,[4]; at 100.0 µM,69%
same,growth inhibition,[5]; [17],18%
same,growth inhibition,[5]; [18],77% (active)
same,growth inhibition,[5]; at 50.0 µM,57.6%
same,growth inhibition,[6]; at 1.2 µM,0%
same,growth inhibition,[6]; at 3.7 µM,2%
same,growth inhibition,[6]; [17],12%
same,growth inhibition,[6]; at 11.0 µM,-3%
same,growth inhibition,[6]; at 33.0 µM,29%
same,growth inhibition,[6]; [18],80% (active)
same,growth inhibition,[6]; at 50.0 µM,74.6% (active)
same,growth inhibition,[6]; at 100.0 µM,67%
same,growth inhibition,[7]; at 1.2 µM,15%
same,growth inhibition,[7]; at 3.7 µM,0%
same,growth inhibition,[7]; at 11.0 µM,12%
same,growth inhibition,[7]; at 33.0 µM,37%
same,growth inhibition,[7]; at 100.0 µM,76% (active)
same,growth inhibition,[8]; at 1.2 µM,11%
same,growth inhibition,[8]; at 3.7 µM,12%
same,growth inhibition,[8]; at 11.0 µM,-11%
same,growth inhibition,[8]; at 33.0 µM,15%
same,growth inhibition,[8]; at 100.0 µM,64%
same,growth inhibition,[9]; at 1.2 µM,10%
same,growth inhibition,[9]; at 3.7 µM,5%
same,growth inhibition,[9]; at 11.0 µM,11%
same,growth inhibition,[9]; at 33.0 µM,44%
same,growth inhibition,[9]; at 100.0 µM,67%
same,growth inhibition,[10]; [17],39%
same,growth inhibition,[10]; [18],72% (active)
same,growth inhibition,[10]; at 50.0 µM,63.5%
same,growth inhibition,[11]; at 1.2 µM,-17%
same,growth inhibition,[11]; at 3.7 µM,-35%
same,growth inhibition,[11]; at 11.0 µM,-44%
same,growth inhibition,[11]; at 33.0 µM,-6%
same,growth inhibition,[11]; at 100.0 µM,52%

# From PubChem BioAssay (NCI)
